A selection: hits, their analogues and other compounds. The true share with any hit is near 3.5%.
GPR151 activ: activates the human receptor GPR151; Q8TDV0; PathHunter beta-arrestin GPR151 cells, luminescence; activation, % at 11.2 µM; actives 1% (n = 650,000); AID 1508602; in the data active means activation above about 4.9%;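 further: 0% = median of compound wells and 100% = cells with positive control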
Target sequence (Q8TDV0 whole entry, looked up): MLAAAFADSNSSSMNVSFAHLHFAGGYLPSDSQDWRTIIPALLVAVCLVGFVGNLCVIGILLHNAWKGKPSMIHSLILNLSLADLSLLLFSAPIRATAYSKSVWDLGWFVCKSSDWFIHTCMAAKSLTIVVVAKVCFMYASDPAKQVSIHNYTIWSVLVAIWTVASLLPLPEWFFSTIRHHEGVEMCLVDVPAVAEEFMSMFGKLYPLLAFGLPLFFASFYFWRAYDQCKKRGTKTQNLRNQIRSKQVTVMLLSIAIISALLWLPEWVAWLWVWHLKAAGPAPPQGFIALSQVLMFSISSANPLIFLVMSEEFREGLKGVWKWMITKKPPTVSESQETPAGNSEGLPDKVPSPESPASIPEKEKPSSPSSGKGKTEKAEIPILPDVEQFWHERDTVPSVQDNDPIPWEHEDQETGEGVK
MITF inh: inhibitors of human MITF. AlphaScreen MITF homodimerization, bead proximity signal. inhibition, % at 2.6 µM. actives 0.91% (n = 650,000). O75030. AID 1259374; in the data active means inhibition above about 50%;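 further: 0% = vehicle wells with protein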
TEAD-YAP block: TEAD-YAP interaction inhibition | inhibition, % at 9.12 µM | HEK-TIYL cells, TEAD-Gal4/YAP UAS-luciferase luminescence | actives 1.4% (n = 640,000); in the data active means inhibition above about 32%;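 further: 0% = median of test compound wells and 100% = reference inhibitor wells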
FBW7 act: activators of human E3 ligase FBW7. normalized activity (activation), % at 26.1 µM. AlphaScreen FBW7–phospho-cyclin E peptide binding, activator screen. actives 0.13% (n = 650,000). Q969H0. AID 1259310; in the data active means normalized activity above about 1.9%;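 further: purified mutant Fbw7 with reduced substrate affinity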
* = called active by the depositor.

SMILES	GPR151 activ	MITF inh	TEAD-YAP block	FBW7 act
O=C(NCCc1ccccc1)c1ccccc1Br	-1.1	5.2	33.7*	0.0
Cc1ncc2c(NCCN(C)C)nc3ccccc3n12	0.8	10.7	45.7*	0.1
CCOc1ccc(S(=O)(=O)n2cnc3ccccc32)cc1C	-0.3	8.7	0.7	0.3
Cc1ccc(CSc2nc3ccsc3c(=O)n2Cc2ccc(C)cc2)cc1	-0.7	13.9	5.2	0.0
O=C1N/C(=C/c2ccccc2)C(=O)N1c1cccc(Cl)c1	4.7	8.8	-0.2	0.0
COC(=O)c1ccc2c(=O)n(Cc3cccs3)c(=S)[nH]c2c1	0.6	7.3	7.2	0.1
CN(C)c1cccc(Nc2nc(NCc3ccccc3)c3[nH]cnc3n2)c1	-0.1	15.4	1.3	2.4*
Cc1cncc2cccc(NC3CCCN(C(=O)C(O)c4ccc(Cl)cc4)C3)c12 (stereo unspecified)	1.6	7.3	42.1*	-0.1
COc1cc(C(=O)/C=C/Nc2ccccc2C(N)=O)cc(OC)c1OC	-1.4	6.2	37.8*	0.6
CCOc1ccc(NC(=O)COc2c(C)ccc(C)c2C)cc1	1.5	3.9	40.6*	0.0
CC(=O)Nc1ccc(Nc2ccnc(Nc3ccc(C(F)(F)F)cc3)n2)cc1	-0.3	11.4	59.8*	0.0
O=C1c2ccccc2C(=O)N1OS(=O)(=O)c1ccccc1	-0.2	-1.6	-5.7	0.2
C[C@H](NC(=O)N1CCC2(CC1)NCCc1c2[nH]c2ccc(Cl)cc12)c1ccccc1	-0.3	6.2	37.4*	0.2
Clc1ccc(-c2cn3c(n2)sc2ccccc23)cc1	-1.7	-18.3	31.4	2.7*
COc1cccc(C(=O)Nc2noc3ccccc23)c1	-8.8	-9.3	56.9*	-0.2
CC(CC(=O)Nc1cc([N+](=O)[O-])ccc1F)c1ccccc1 (stereo unspecified)	0.4	-0.2	38.0*	0.0
COc1cc([N+](=O)[O-])cc(/C=N/NC(=O)c2ccccc2Br)c1O	-0.9	73.5*	5.1	0.5
O=c1c(Cl)c(NCCO)cnn1C12CC3CC(CC(C3)C1)C2	0.4	6.5	10.9	0.0
COc1cc(OC)cc(C(=O)N/N=C(\C)CC(=O)Nc2ccc(Br)cc2)c1	0.8	12.6	54.3*	0.0
CCOc1ccc2nc(-c3ccc(N)cc3)sc2c1	-1.4	4.7	34.8*	0.1
OCCN(CC(O)COCc1ccccc1)CC(O)Cn1ccc2ccccc21 (stereo unspecified)	-1.3	-3.8	-0.5	0.7
C/C(CC(=O)Nc1cccc(C(F)(F)F)c1)=N\NC(=O)c1ccc2ccccc2c1	0.4	6.8	51.5*	-0.1
O=C(N/N=C/c1ccc(/C=N/NC(=O)c2ccccc2O)cc1)c1ccccc1O	0.2	15.6	59.0*	0.1
Cc1cc(N/N=C/c2cccc([N+](=O)[O-])c2)nc(-c2ccccc2O)n1	-0.5	12.5	1.9	0.2
CC(C)(CO)NC(=O)c1cc(-c2ccc(Cl)cc2Cl)on1	-1.1	-14.6	48.3*	0.1
SMILES	GPR151 activ	MITF inh	TEAD-YAP block	FBW7 act
Cc1onc(-c2c(Cl)cccc2Cl)c1C(=O)N1CCN(c2cccc(C(F)(F)F)c2)CC1	1.4	16.4	54.5*	0.1
CCC(=O)Nc1ccc2nc(SCC(=O)N3CCN(c4ccccc4)CC3)sc2c1	3.5	4.5	45.1*	0.1
COc1cccc(C(=O)Nc2cccc(OC(=O)c3ccc(Br)cc3)c2)c1	-2.3	3.2	43.7*	-0.1
CCN(CC)C(=O)c1cc(-c2ccc(Cl)cc2Cl)on1	0.2	12.8	-77.4	0.4
CC1CC(C)(C)NC(=S)N1CCC(=O)Nc1nccs1 (stereo unspecified)	2.2	-5.2	6.9	0.0
COC(=O)c1cc(OC)c(OC)cc1NC(=O)c1cc(C)ccc1C	0.0	-3.0	-0.7	-0.1
Cc1c(Cl)ccc(OCCN2CCNCC2)c1C	0.2	11.2	-0.8	0.1
COc1ccc(/C=C(\NC(=O)c2ccc(OC)cc2)C(=O)NC(C)C(=O)O)cc1 (stereo unspecified)	1.7	13.8	0.7	0.0
COc1ccc(NC(=O)c2sc3nc(N)c(C#N)cc3c2N)cc1	1.5	18.1	-30.0	18.4*
COc1cc([N+](=O)[O-])c2ncccc2c1	-1.0	69.8*	15.6	-2.2
Oc1c(C(c2ccc(Cl)cc2)N2CCCCC2)ccc2cccnc12 (stereo unspecified)	-0.8	3.3	71.5*	-1.8
COc1ccc(/C=C(/C#N)c2nc(-c3ccccc3)cs2)cc1	-0.3	-4.8	-9.7	0.2
Cc1ccc(-n2nc3c(c2NC(=O)c2cc([N+](=O)[O-])ccc2Cl)CSC3)c(C)c1	0.6	16.3	71.1*	0.1
COc1ccc(CCn2c(C)cc(C(=O)CSc3nc(N)cc(=O)[nH]3)c2C)cc1	-0.2	6.8	33.1*	-0.1
Cn1c(SCC(=O)NCc2cccs2)nnc1-c1cccs1	-0.5	8.1	9.9	-0.1
O=C(NCc1ccncc1)c1cnc2ccccc2n1	-0.7	3.6	13.5	0.0
Cc1ccc(-n2c(SCC(=O)NCc3ccco3)nc3n[nH]c(C)c3c2=N)cc1Cl	0.6	-3.0	-4.6	0.1
COc1ccc(C(=O)C2CCCN(Cc3ccc(N4CCNC4=O)cc3)C2)cc1OC (stereo unspecified)	0.3	14.8	-4.1	0.0
Cc1cccc(NC(=O)C2C3c4ccccc4C(c4ccccc43)C2C)c1 (stereo unspecified)	-0.3	1.6	-6.8	-0.3
COC(=O)c1c2c(n3cc4ccccc4cc13)C(=O)c1ccccc1C2=O	0.5	87.0*	-4.7	0.1
Cc1cnc(Nc2ccc(-n3cnc(N4CCOCC4)n3)cc2)cc1Nc1ccccc1C(N)=O	4.1	-5.5	82.1*	-0.1
COc1ccc(-c2cn3nc(C)c(C)nc3n2)cc1	-7.7	1.5	57.4*	0.1
CC(C)c1nnc(NC(=O)c2cccc3ccccc23)s1	-0.6	2.4	3.4	0.0
O=C(Nc1ccc(Cl)c(C(F)(F)F)c1)C1CCCN1C(=O)OCc1ccccc1 (stereo unspecified)	1.7	9.3	5.6	1.3
CC1CCCCN1CCCNc1nc2ccccc2c2nc(-c3cccnc3)nn12 (stereo unspecified)	-0.3	17.9	50.2*	0.5
SMILES	GPR151 activ	MITF inh	TEAD-YAP block	FBW7 act
Cc1ccc(-c2cn3ccccc3n2)cc1	-8.9	13.9	53.0*	0.0
Cc1ccccc1N1CCN(CCC(=O)Nc2ccc(OC(F)(F)F)cc2)CC1	-1.6	-0.6	3.1	0.1
CSC(Nc1ccc(Br)cc1)=C(C#N)C#N	0.5	-0.6	38.1*	0.0
COc1cc(Nc2nccc(Nc3ccc(N4CCOCC4)cc3)n2)cc(OC)c1OC	0.0	18.0	43.7*	0.2
CCCc1cc(=O)[nH]c(SCC(=O)NC(C)C)n1	-1.1	9.8	1.4	0.6
Cc1ccc(-c2csc(NC(=O)c3cccc(Oc4ccccc4)c3)n2)cc1	0.3	19.3	-10.3	0.3
CCN1C(=O)/C(=C\c2cc(C)n(-c3ccccc3C)c2C)C(C(=O)OC)=C1C	0.8	16.6	-13.7	0.3
CC1(C)Cc2c(c(N3CCOCC3)nc3snc(N)c23)CO1	0.6	7.0	35.9*	0.0
Cc1ccc(CNC(=O)C2CCCN2S(=O)(=O)c2ccc3c(c2)CCC(=O)N3)cc1 (stereo unspecified)	-0.2	7.5	4.8	0.3
O=C(Nc1cc(Cl)ccc1Cl)c1cc(Cl)cc(Cl)c1O	1.1	2.2	56.8*	-0.1

Compound activity from PubChem.
